# Hits are enriched below; roughly 18% of the tested compounds scored in any of these assays.
# PLK1 PBD inh: blocks phosphopeptide binding to human PLK1 polo-box domain. Potency, µM, for the others: max response, negative = inhibition, most hits filed as inhibitors. hit rate 2.8% among 360,000. P53350. Plk1 PBD binding of FITC phosphopeptide, fluorescence polarization. AID 720504; note: series mostly up to about 57 µM; nearly all actives have a fitted effect of over 65% in size
# VDR inhibitor: inhibitors of human vitamin D receptor; P11473; VDR-SRC2-3 peptide fluorescence polarization, 2 h; Potency, µM, inactives show max response, negative = inhibition, usual class: inhibitors; hit rate 0.93% among 400,000; AID 504847
#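 Reagent solutions, kept cold and dark, are dispensed first; compounds are then pinned in at 23 nl, plates briefly spun, and incubated 2 h at ambient temperature. Inhibition of VDR–SRC2-3 peptide binding is read by fluorescence polarization.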
# KAT2A inh: GCN5L2 (KAT2A) acetyltransferase inhibition; Q92830; GCN5L2 HAT assay, ThioGlo1 CoA-SH fluorescence; Potency, µM (top dose mostly 58.9 µM), without a hit: at the highest dose activity change, negative = inhibition, hits mostly inhibitors; hit rate 0.21% among 390,000; AID 504327
# Target sequence (Q92830 whole entry, looked up): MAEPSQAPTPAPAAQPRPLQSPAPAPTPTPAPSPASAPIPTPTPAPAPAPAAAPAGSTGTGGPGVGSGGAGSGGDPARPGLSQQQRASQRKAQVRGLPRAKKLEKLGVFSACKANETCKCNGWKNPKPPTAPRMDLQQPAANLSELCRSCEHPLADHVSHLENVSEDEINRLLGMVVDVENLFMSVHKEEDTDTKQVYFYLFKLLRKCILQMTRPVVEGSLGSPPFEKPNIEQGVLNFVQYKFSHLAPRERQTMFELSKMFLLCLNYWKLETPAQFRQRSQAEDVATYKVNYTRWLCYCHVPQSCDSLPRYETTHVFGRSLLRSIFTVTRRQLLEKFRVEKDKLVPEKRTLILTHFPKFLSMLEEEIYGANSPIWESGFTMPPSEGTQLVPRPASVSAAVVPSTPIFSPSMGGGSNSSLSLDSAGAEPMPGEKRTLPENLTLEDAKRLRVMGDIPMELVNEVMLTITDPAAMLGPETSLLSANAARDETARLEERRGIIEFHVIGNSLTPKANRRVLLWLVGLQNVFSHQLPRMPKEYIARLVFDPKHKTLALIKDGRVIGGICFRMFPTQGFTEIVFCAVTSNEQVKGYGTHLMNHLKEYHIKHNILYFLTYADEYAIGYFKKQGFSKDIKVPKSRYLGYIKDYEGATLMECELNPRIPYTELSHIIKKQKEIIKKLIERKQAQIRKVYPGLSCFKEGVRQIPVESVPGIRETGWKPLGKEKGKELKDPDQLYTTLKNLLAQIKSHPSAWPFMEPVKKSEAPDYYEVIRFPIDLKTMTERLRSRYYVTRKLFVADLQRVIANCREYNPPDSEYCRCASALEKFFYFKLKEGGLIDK
#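 ThioGlo1-coupled HAT assay: 20nM GCN5L2, 70uM acetyl-CoA, 75uM H3(1-25) peptide, pH 7.5. Fluorescence read at 340/540nm at start and after 20 min at room temperature.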
# DT40 TDP1 no CPT: qHTS for Inhibitors of human tyrosyl-DNA phosphodiesterase 1 (TDP1): qHTS in cells in absence of CPT. hit rate 15% among 420,000. DT40 Tdp1-/- hTDP1 cells, no CPT, ATP luminescence, 48 h. AID 686978, 2013. Potency, µM (series often up to 46.2 µM), for the others: at the top dose activity change, negative = growth inhibition, hits mostly inhibitors; note: nearly all actives have a fitted effect of over 55% in size
#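 A cellular qHTS used chicken DT40 cells lacking endogenous Tdp1 but carrying stably transfected human TDP1. Compounds were applied without camptothecin, and cell growth kinetics were judged by ATP-dependent luminescence after ≥48 hr.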
# TDP1 inh: inhibitors of human tyrosyl-DNA phosphodiesterase TDP1; Q9NUW8; recombinant TDP1, AlphaScreen DNA substrate cleavage; Potency, µM (highest dose often 130 µM), inactives show at the highest dose activity change, negative = inhibition, hits mostly inhibitors; hit rate 0.28% among 350,000; AID 485290; note: nearly all actives have a fitted effect of over 40% in size
#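 E. coli-derived human Tdp1, 1 nM final. Cpd preinc 15 min RT; substrate 15 nM final, 5 min RT; AS bead mix 10 ug/ml final, 10 min RT. Signal loss = tyrosine-FITC cleavage. No-enzyme wells = max signal.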
# TDP1 cell CPT: DT40-hTDP1 cell growth loss with CPT; AID 686979; hit rate 12% among 420,000; chicken DT40 Tdp1-/-;hTDP1 cells + 20 nM CPT, ATP luminescence, 48 h; Potency, µM (highest dose often 46.2 µM), for inactives: at the highest dose activity change, negative = growth inhibition, usual class: inhibitors; note: nearly all actives have a fitted effect of over 55% in size
#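 Chicken DT40 Tdp1-/- cells stably complemented with human TDP1 were seeded at 400 cells/well in medium containing 20 nM camptothecin, exposed to pin-transferred compounds, and grown at 37 °C for at least 48 hr. Viability was read as ATP luminescence.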
# The depositor's hits bear a star; ? = inconclusive; nt = no result given; [ ] = another dose, or the depositor's remark. Calls come from the whole dose curve; as a rule, active = well fitted curve in the direction sought with a large enough effect; inconclusive = small, poorly fitted or top-dose-only effect, or another doubt; inactive = no such curve, though single readings can be large; an effect the other way counts as inactive or inconclusive. % is set by controls: 0 for no effect and ±100 for the full control effect; potency is the fitted concentration of half-maximal effect.
SMILES,PLK1 PBD inh,VDR inhibitor,KAT2A inh,DT40 TDP1 no CPT,TDP1 inh,TDP1 cell CPT
Cc1ccc(OCc2nnn(CC(=O)NS(=O)(=O)c3c(C)noc3C)c2-c2ccccc2)cc1,-6.7%,nt,nt,1.03µM*,nt,?
CCC1CCCCN1C(=O)CSc1nc2ccsc2c(=O)n1Cc1ccccc1 (stereo unspecified),-0.4%,-12.3%,-2.0%,9.2µM*,6.0%,20.6µM*
COc1ccc(-c2noc(CSCC(=O)Nc3ccc(C)cc3Br)n2)cc1OC,nt,6.7%,-4.4%,-22.4%,0.0%,-29.7%
COc1ccc(-c2nn(C)c3sc(C(=O)Nc4cc(OC)c(OC)c(OC)c4)cc23)cc1OC,nt,0.2%,?,6.51µM*,11.6%,18.4µM*
O=C(COC(=O)c1ccccc1Br)NCCC1=CCCCC1,-11.8%,-14.9%,-6.9%,-8.4%,-3.0%,1.5%
COc1ccc(CNc2ncnc3cc(Cl)ccc23)cc1OC,-5.6%,-10.5%,-3.4%,13µM*,nt,?
COc1ccc(C2=NN(C(=O)CN3CCCC3)C(c3ccc(OC)cc3)C2)cc1 (stereo unspecified),-8.6%,4.4%,-4.6%,-28.7%,nt,-12.6%
Cc1cccc(NC(=S)N/N=C/C(C)c2ccccc2)c1C (stereo unspecified),?,11.6%,-11.8%,?,0.0%,-25.6%
O=C(c1ccccn1)N(Cc1ccco1)C1(C(=O)Nc2ccc(Br)cc2)CCCCC1,1.0%,nt,nt,23.1µM*,nt,16.4µM*
C[C@H](CO)N1C[C@H](C)[C@@H](CN(C)S(=O)(=O)c2ccccc2)Oc2c(NC(=O)Nc3ccc4c(c3)OCO4)cccc2C1=O,-4.4%,2.1%,-6.1%,?,3.9%,16.4µM*
Cc1ccn2cc(CCNC(=O)CC(C)(C)C)nc2c1,-2.0%,-17.2%,1.1%,-1.7%,2.4%,5.1%
Cc1cccc(N=N/C(=C\O)C(=O)c2ccc(Br)cc2)c1,1.5%,-7.7%,-17.8%,?,5.9%,8.2µM*
O=C(NCCC1=CCCCC1)c1[nH]c(C(F)(F)F)nc1-c1ccccc1,-3.4%,nt,nt,?,nt,16.4µM*
COc1ccc(S(=O)(=O)N2CCC(O)(c3ccc(Cl)cc3)CC2)cc1,-1.0%,-0.4%,-5.7%,-28.3%,3.2%,-16.6%
O=C(Nc1ccccc1N1CCCC1)c1cc(S(=O)(=O)N2CCOCC2)ccc1Cl,4.5%,-6.0%,-13.3%,?,3.8%,?
COc1ccc2cc(-c3nc(Cl)c4c5c(sc4n3)CCCC5)c(=O)oc2c1,nt,-7.7%,-11.1%,1.0%,-3.6%,-1.7%
COc1ccc(C2C3=C(CC(C)(C)CC3=O)N(C)C3=C2C(=O)CC(C)(C)C3)cc1,3.0%,3.9%,-13.9%,-12.2%,3.6%,-28.6%
CCn1c(-c2ccccc2F)nc2cc(NC(C)=O)cc(C(=O)N(C)Cc3cn(C)nc3C)c21,nt,nt,nt,-14.3%,nt,23.9%[9.04 µM]
CC1=C(C(=O)OC2CCCC2)C(c2c(Cl)cccc2Cl)CC(=O)N1 (stereo unspecified),nt,10.2%,-5.5%,25.9µM*,2.5%,?
FC(F)(F)c1cnc(NNC(=S)Nc2ccc(Cl)cc2)c(Cl)c1,-13.6%,-18.6%,-3.5%,13µM*,9.1%,10.3µM*
O=C(CCc1nc2ccccc2c(=O)[nH]1)NCc1ccco1,-1.6%,14.4%,-2.4%,?,2.7%,?
COc1ccc(-c2cc(C)no2)cc1S(=O)(=O)N1CCc2ccccc21,nt,9.7%,-4.8%,?,-2.6%,?
S=c1[nH]nc(-c2ccc3ccccc3n2)n1-c1cc(Cl)cc(Cl)c1,-26.1%,-11.2%,25.4%,16.4µM*,-3.0%,?
O=C(Nc1ccc(Br)c(Br)c1)C1CCCO1 (stereo unspecified),-6.8%,-7.0%,nt,-7.9%,nt,-7.7%
COc1cc(O)cc2c1[C@@H]1Oc3c(ccc(O)c3CC=C(C)C)[C@@H]1CO2,-3.7%,-9.6%,nt,23.1µM*,nt,18.4µM*
SMILES,PLK1 PBD inh,VDR inhibitor,KAT2A inh,DT40 TDP1 no CPT,TDP1 inh,TDP1 cell CPT
CCOC(=O)c1c(-c2ccccc2)oc2ccc(NS(=O)(=O)c3ccc(C)cc3)cc12,nt,8.7%,0.3%,2.91µM*,2.2%[12.3 µM],2.91µM*
COc1cc(C2Nc3ccc4ncccc4c3C3=C2C(=O)CCC3)ccc1O (stereo unspecified),-28.6%,-0.1%,-5.8%,3.66µM*,5.3%,5.8µM*
CN1CCN(c2nc3c(c(=O)[nH]c(=O)n3C)n2Cc2ccccc2)CC1,-4.1%,-0.7%,-6.3%,-17.7%,0.8%,8.1%
COc1ccc(C(=O)C2CCCN(Cc3cccn3-c3ccc(Cl)cn3)C2)c(OC)c1 (stereo unspecified),-1.0%,-8.3%,-0.4%,20.6µM*,-4.8%,13µM*
CCOc1ccccc1NC(=S)N1CCN(c2cccc(OC)c2)CC1,1.7%,-11.2%,-3.7%,?,5.4%,20.6µM*
Clc1ccc(OCCOCCNCc2ccccc2)cc1Cl,2.3%,-4.2%,-6.5%,18.4µM*,nt,16.4µM*
O=C([C@@H]1CC=C[C@@H]2CCN(C3CCCCC3)C(=O)[C@@H]21)N1CCOCC1,nt,nt,nt,-8.5%,nt,0.1%
NS(=O)(=O)c1ccc(N/N=C/c2cn(-c3ccccc3)nc2-c2cccs2)cc1,-8.4%,-12.4%,-7.8%,2.91µM*,8.2%,5.17µM*
CCc1ccc(CNC(=O)CCc2c(C)nn(-c3ccc(N4CCCC4)nn3)c2C)cc1,nt,6.1%,-8.0%,?,3.2%,?
COc1cccc(OC(=O)CSc2nnc(-c3cccs3)o2)c1,nt,10.5%,-20.6%,3.7%,11.4%,8.3%
CC1Sc2ccc(S(=O)(=O)N3CCC(C(=O)NCCc4ccccc4)CC3)cc2NC1=O (stereo unspecified),0.1%,-6.0%,-4.9%,?,3.7%,?
CCC(C)Nc1nc(Cl)nc(N(C#N)CN2C(=O)c3ccccc3S2(=O)=O)n1 (stereo unspecified),-10.5%,?,-4.8%,?,7.7%,14.6µM*
Cc1ccc(C(=O)N2CCN(c3ccc(F)cc3)CC2)cc1S(=O)(=O)N1CCCCC1,-2.9%,-4.7%,-5.3%,16.4µM*,4.5%,29.1µM*
CC(C)NC(=O)N(O)C1N(Cc2ccc3c(c2)OCO3)C(=S)SC1(C)C (stereo unspecified),-9.0%,-7.7%,-5.8%,14.6µM*,3.8%,?
COc1cc(C2N=C(c3ccccc3)NO2)cc(Br)c1O (stereo unspecified),-3.2%,-7.2%,-12.0%,-6.1%,4.5%,0.6%

# High-throughput results from PubChem.
